# Screening data from PubChem BioAssay.
# Pf growth 96h = P. falciparum growth inhibition at 96 hours | P. falciparum luciferase reporter growth, 96 h | hit rate 6.9% among 320,000 | Potency, µM (series often up to 28.7 µM), inactives show at the top dose activity change, negative = inhibition, most hits filed as inhibitors | AID 504834; further: potency means the concentration at half of the fitted maximal effect
#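 96 h incubation, 37 C, 5% CO2, of luciferase-reporter P. falciparum-infected RBCs (2% hematocrit, 0.05% parasitemia final) with test compounds; endpoint luminescence.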
# HCMV antiviral = human cytomegalovirus inhibition; HFF cells, HCMV-luciferase reporter, 72 h; hits give low values; activity change, negative = inhibition, % at 57.5 µM; hit rate 4.5% among 410,000; AID 1259415; in the data active means activity change below about -60%; inconclusive means no clear call, values can overlap the other calls; inactive means above about -39%
#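 Screen run at 2 compound doses on HFFs infected with reporter HCMV, MOI 1 PFU/cell. Luciferase activity from cell lysates at 72 h post infection gave inhibition relative to buffer-only and Salinomycin wells.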
# HCV inhibitor = HCV inhibition; Huh7.5.1 HCVcc-Cre infection, luciferase reporter, 44 h; Potency, µM (top dose mostly 41.8 µM), without a hit: top-dose activity change, negative = inhibition, usual class: inhibitors; hit rate 3.4% among 340,000; AID 651820; further: potency means the concentration at half of the fitted maximal effect
#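 Luciferase read-out (15 sec integration) after a 15 min room-temperature substrate step quantifies HCVcc-Cre infection. Cells, 1,000 per well, had compound added 4 h post-plating, then virus at ~0.5 moi, and were cultured 44 h.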
# Pf growth 48h = P. falciparum growth inhibition at 48 hours (one generation). P. falciparum luciferase growth in erythrocytes, 48 h. Potency, µM (series often up to 28.7 µM), inactives show top-dose activity change, negative = inhibition, hits mostly inhibitors. hit rate 5.9% among 310,000. AID 504832; further: potency means the concentration at half of the fitted maximal effect
#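 First compound was added to culture medium, then infected red cells at 0.1% parasitemia and 2% hematocrit (final). After incubation at 37 C under 5% CO2, luciferase detection reagent was dispensed and light output recorded.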
# * = called active by the depositor; ? = inconclusive; . = not tested or not shown; [ ] = remark or other dose. Sampled rows, rich in hits. Any-hit rate of the full collection: about 13%. Unless noted, the call rests on the fitted dose curve; in most records, active means well fitted inhibition curve with a large enough effect; inconclusive means small, poorly fitted or top-dose-only effect, or another doubt; inactive means no such curve, though single readings can be large or run the other way. On the % scale 0 is the no-effect control and ±100 the full control effect.
SMILES,Pf growth 96h,HCMV antiviral,HCV inhibitor,Pf growth 48h
CCCCNC(=O)c1cc2c(=O)n3cccc(C)c3nc2n(CCN2CCOCC2)c1=N,?,-30,-33%,3.7µM*
COC(=O)C1=C(c2ccc(-c3ccccc3)c(F)c2)C[C@@H]2CC[C@H]1N2C(=O)NCCCOC(C)C,?,-8,?,?
CCC(=O)N1CCc2cc(CNC(=O)Nc3cc(C)ccc3C)ccc21,.,0,.,.
COc1ccccc1NC(=O)N[C@H]1CC[C@@]23CCCN2C(=O)CCC[C@H]3C1Cc1ccccc1 (stereo partly specified),.,-14,.,.
CC1CCN(S(=O)(=O)N2CCC(C(=O)NCc3ccccc3Cl)CC2)CC1,.,-6,.,.
CN(C)C(=O)Oc1ccc(OCc2n(C)c3ccccc3[n+]2C)cc1,2.3µM*,-6,16%,?
CCC(Sc1nc2ccccc2c2nc(-c3ccccc3)nn12)C(=O)Nc1cccc(OC)c1 (stereo unspecified),.,-4,.,.
O=C(c1ccccc1)C1CCCN(Cc2nc(-c3cnccn3)no2)C1 (stereo unspecified),5.2µM*,30,10%,-12%
COc1ccc(OCc2nnc(SCC(=O)N3CCCc4ccccc43)n2-c2ccc(C)cc2)cc1,.,-9,10µM*,12µM*
COc1cccc(C(=O)Nc2nc3nc(C)c(Cc4ccccc4)c(=O)n3[nH]2)c1,.,-16,.,.
CC1(C)CC(=O)C2=C(C1)NC1=C(C(=O)c3ccccc31)C2c1cccnc1 (stereo unspecified),12%,?,-16%,-23%
Cc1ccc(S(=O)(=O)NC(C)(C)CSc2nnc(Nc3ccccc3)s2)cc1,12µM*,-25,18µM*,.
O=C(Cn1ccccc1=S)c1ccc(Cl)c(Cl)c1,.,?,-7%,.
CC(C)N(Cc1nc(-c2ccc(Cl)cc2)no1)C(=O)c1ccc(C(C)(C)C)cc1,.,-2,.,.
CC(C)NCC(O)c1ccccc1Cl (stereo unspecified),12µM*,15,.,7.6µM*
Nc1c(N(CCC2=CCCCC2)C(=O)COc2ccc(F)cc2)c(=O)[nH]c(=O)n1Cc1ccccc1,?,.,13µM*,?
CCOC(=O)c1c(C)[nH]c(C)c1S(=O)(=O)N(C)CC(=O)N1CCN(c2cccc(C)c2C)CC1,.,-9,.,.
COc1ccc(-c2noc(-c3ccc(NC4CCCC4)c([N+](=O)[O-])c3)n2)cc1,.,8,.,.
COC(=O)C1=C(c2ccc(OCc3ccccc3)cc2)C[C@@H]2CC[C@H]1N2C(=O)NCCN1CCOCC1,.,3,-10%,.
COC(=O)C1=C(c2cccc(OCc3ccccc3)c2)C[C@@H]2CC[C@H]1N2C(=O)NCc1ccc(C(C)(C)C)cc1,?,-17,25µM*,3.7µM*
O=C(Nc1cccc(NC(=O)c2cncc(Br)c2)c1)c1cncc(Br)c1,?,-33,?,3.7µM*
COc1ccc(CNC(=O)c2ccc(S(=O)(=O)N3CC(C)CC(C)C3)cc2)cc1OC (stereo unspecified),.,-16,?,.
CCOc1ccc(CNC(=O)c2ccc3nc(CC)c(CC)nc3c2)cc1,.,29,.,.
Cn1cnnc1SCC(=O)Nc1ccc(C#N)cc1,.,-15,.,.
Cc1ccc(C2C(/C=C3/SC(=S)NC3=O)=C(c3cccs3)Oc3ccccc32)cc1 (stereo unspecified),9.3µM*,-61*,?,.
SMILES,Pf growth 96h,HCMV antiviral,HCV inhibitor,Pf growth 48h
N#C/C(=C/c1ccccc1[N+](=O)[O-])C(=O)NCc1ccco1,?,0,2%,-1%
O=C(Cn1ccn(-c2ccc(F)c(F)c2)c(=O)c1=O)c1ccc(F)cc1,.,-17,.,.
CC(C)c1nn2c(=O)cc(CSc3ccccc3NC(=O)c3ccccc3F)nc2s1,8.3µM*,13,19%,?
Cc1cc(NC(=O)c2cccnc2)cc(-c2nc3cc(Cl)ccc3o2)c1O,.,1,.,.
O=C(Nc1ccc(N2CCN(Cc3ccccc3)CC2)cc1)c1cccnc1,?,-61*,-32%,?
CS(=O)(=O)N1CCc2cc(C(=O)NCc3ccccc3)ccc21,.,-17,.,.
CCOC(=O)c1ccc2nc(Nc3nc4ccc(F)cc4s3)sc2c1,24%,-91*,11%,99%
C[C@H](c1ccccc1)N1C[C@@H](COCc2ccccc2)Oc2cc(N3CCC[C@@H]3CO)ccc2S1(=O)=O,.,-6,.,.
Cc1ccc(CNC(=O)CSc2ncc3c(n2)-c2cc(Cl)ccc2N(C)S3(=O)=O)cc1,.,23,.,.
CCCCNC(=O)c1cc(-c2ccc(OC)cc2)on1,?,105,-1%,130%
COc1cc(CNC(C)(C)CO)cc(Br)c1OCc1ccc(Cl)cc1Cl,13µM*,-99*,10µM*,12µM*
Cn1cc(S(=O)(=O)N2CCCCC2)cc1C(=O)N1CCN(c2ccccc2F)CC1,.,6,.,.
O=C(c1ccc2c3c(cccc13)CC2)C1CCCN(C(=O)c2ccc[n+]([O-])c2)C1 (stereo unspecified),?,-27,4%,-18%
CC(C)(CSc1ncccn1)NS(=O)(=O)c1ccccc1,10%,6,20%,-5%
Cc1ccc(NC(=O)C2CC(O)CN2C(=O)OCc2ccccc2)c(C)c1 (stereo unspecified),?,-63*,17%,31%
CC1=C(C(=O)Nc2ccccc2C)C(c2cccs2)n2nc(SCc3ccccc3)nc2N1 (stereo unspecified),.,-65*,.,.
CCCNC(=O)C1(CC2CC(c3ccccc3)=NO2)CCNCC1 (stereo unspecified),.,-14,4%,.
CCCCCCCNC(=O)C1(CC2CC(c3ccccc3)=NO2)CCN(C(=O)OC(C)(C)C)CC1 (stereo unspecified),6.6µM*,14,-4%,2.9µM*
O=C(C1CCN(S(=O)(=O)Cc2ccccc2)CC1)N1CCN(c2ccc(F)cc2)CC1,.,6,.,.
COc1ccc(OC)c(Cc2nnc(CCC(=O)NCc3nc4ccccc4s3)o2)c1,7.4µM*,22,-5%,0%
Cc1nnc(SCC(=O)Nc2cccc(S(=O)(=O)N3CCCCC3)c2)s1,?,0,1%,-9%
Cc1ccc2oc(=O)cc(CN3CCC(C)CC3)c2c1,5.9µM*,8,10%,?
CCN1C(=O)c2ccccc2Sc2ccc(NC(=O)N3CCN(c4cc(C)ccc4C)CC3)cc21,.,-61*,.,.
Cc1cc(-c2c(C)[nH]n(-c3ccccc3)c2=O)n(-c2ccccc2)n1,16%,4,-11%,6%
CC(=O)N(C)CC#CCN1CCCC(CO)C1 (stereo unspecified),.,-61*,.,.
COc1ccc2[nH]c(-c3cccc(F)c3)cc(=O)c2c1,5.2µM*,-62*,4%[8.37 µM],?
COC(=O)c1cn(C(=O)c2ccccc2Cl)c2ccccc12,474%,-64*,?,-3%
Cc1oc2c(C)c3oc(=O)c(CC(=O)N4CCCCC4)c(C)c3cc2c1C,.,-35,.,.
